Assay outcomes deposited in PubChem BioAssay by National Center for Advancing Translational Sciences (NCATS).
PI5P4Ka inh: PI5P4K alpha (human) kinase inhibition. P48426. PI5P4Kalpha enzyme, ADP-Glo luminescence, 60 min; active compounds read low. max response, %. 1.2% of 330,000 active. AID 652105; active = max response of -50% or lower; inconclusive = between -30% and -50%; inactive = -30% or higher; also: value at the top dose of about 77 µM; % is scaled to controls: 0 for no effect and ±100 for the full control effect
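ADP-Glo luminescence end-point after a 60 min room-temperature kinase reaction. PI5P4Kalpha and substrate in HEPES pH 7.4 buffer with EGTA, 0.1% CHAPS and 5% DMSO; ATP at 5 microM final.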
Pol kappa inh-1: blocks human DNA polymerase kappa activity; Q9UBT6; purified Pol kappa, fluorescent DNA synthesis assay, 10 min; Potency, µM (top dose mostly 107 µM), inactives show top-dose activity, negative = inhibition, hits mostly inhibitors; 0.53% of 400,000 active; also: potency is read from the fitted curve at half-maximal effect; % is scaled to controls: 0 for no effect and ±100 for the full control effect
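Pol kappa 10 nM + cpd, 15 min RT; start w/ substrate 50 nM final; fluorescence kinetic read, 0 and 10 min. Neg ctrl: buffer, no enzyme.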
Pol iota inh: DNA polymerase iota (human) inhibition; 1% of 390,000 active; Pol iota fluorescent replication assay, 10 min; Q9UNA4; Potency, µM (top dose mostly 115 µM), for the others: at the top dose activity, negative = inhibition, hits mostly inhibitors; also: potency is read from the fitted curve at half-maximal effect
Target sequence (Q9UNA4 whole entry, looked up): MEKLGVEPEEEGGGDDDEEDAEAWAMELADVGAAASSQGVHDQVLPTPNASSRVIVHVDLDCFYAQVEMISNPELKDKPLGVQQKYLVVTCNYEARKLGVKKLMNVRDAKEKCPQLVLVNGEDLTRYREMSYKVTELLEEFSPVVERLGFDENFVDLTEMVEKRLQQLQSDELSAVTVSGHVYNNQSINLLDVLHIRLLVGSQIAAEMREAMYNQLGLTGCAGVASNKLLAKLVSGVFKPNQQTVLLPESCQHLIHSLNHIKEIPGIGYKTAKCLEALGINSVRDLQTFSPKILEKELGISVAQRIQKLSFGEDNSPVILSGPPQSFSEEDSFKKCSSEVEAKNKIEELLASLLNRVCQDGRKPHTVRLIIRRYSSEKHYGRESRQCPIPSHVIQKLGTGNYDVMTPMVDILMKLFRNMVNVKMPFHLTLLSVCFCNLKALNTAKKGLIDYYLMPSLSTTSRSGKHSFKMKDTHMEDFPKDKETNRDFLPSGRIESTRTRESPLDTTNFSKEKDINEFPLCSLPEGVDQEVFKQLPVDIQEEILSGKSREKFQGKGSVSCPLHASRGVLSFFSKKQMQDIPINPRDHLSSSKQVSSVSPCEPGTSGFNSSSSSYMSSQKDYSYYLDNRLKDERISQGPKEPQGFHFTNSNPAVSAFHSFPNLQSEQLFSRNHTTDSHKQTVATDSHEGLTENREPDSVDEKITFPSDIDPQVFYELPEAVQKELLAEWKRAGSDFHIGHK
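Pol iota at 10 nM preincubated 15 min with compounds at room temperature; reaction started with fluorescent substrate, 50 nM final. Fluorescence read kinetically at 0 and 10 min; buffer-only wells as negative control.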
Pol eta inh-1: blocks human DNA polymerase eta activity; Q9Y253; recombinant Pol eta, fluorescent DNA replication assay; Potency, µM (series often up to 114 µM), for the others: at the top dose activity change, negative = inhibition, usual class: inhibitors; 1.2% of 390,000 active; AID 588591; also: potency is read from the fitted curve at half-maximal effect; % is scaled to controls: 0 for no effect and ±100 for the full control effect
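Fluorescent replication assay: 50 nM final substrate added after a 15 min room-temperature compound preincubation with 10 nM enzyme. Signal taken at 0 min and again at 10 min.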
POLB inh: blocks human DNA polymerase beta activity | Potency, µM (top dose mostly 114 µM), without a hit: at the highest dose activity change, negative = inhibition, most hits filed as inhibitors | P06746 | AID 485314 | 1.3% of 340,000 active | Pol beta primer extension/strand displacement, fluorescence kinetic; also: potency is read from the fitted curve at half-maximal effect; % is scaled to controls: 0 for no effect and ±100 for the full control effect
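Homogeneous kinetic assay of primer extension and strand displacement by 10 nM Pol beta, preincubated 15 min at room temperature with compound before 50 nM substrate (final) was added. Read at 0 and 10 min; four-parameter Hill fit.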
WRN helicase inh: WRN helicase (human) inhibition | 0.46% of 360,000 active | Potency, µM (titrated, usually from 114 µM), for the others: at the highest dose activity change, negative = inhibition, usual class: inhibitors | AID 651768 | WRN helicase unwinding, fluorescent forked duplex, kinetic | Q14191; also: potency is read from the fitted curve at half-maximal effect; % is scaled to controls: 0 for no effect and ±100 for the full control effect; nearly all actives have a fitted effect of over 55% in size
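Screening of the MLSMR collection measured strand separation of a quenched forked DNA duplex (100 nM) by 20 nM WRN with 2 mM ATP, all final. Compounds were preincubated with enzyme 15 min at room temperature.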
Pol kappa inh-2: Pol kappa (human) inhibition, cherry-pick confirmation. 76% of 920 active. shares compounds with Pol eta inh-1. Potency, µM, usual class: inhibitors. purified Pol-kappa, fluorescent strand-displacement substrate; also: potency is read from the fitted curve at half-maximal effect
Pol eta inh-2: Pol eta (human) inhibition, cherry-pick confirmation. 64% of 2,600 active. Pol eta primer extension, TAMRA/BHQ fluorescence, 10 min. shares compounds with Pol eta inh-1. Potency, µM, hits mostly inhibitors. AID 720502; also: potency is read from the fitted curve at half-maximal effect
Active calls of the source: *; u = inconclusive; x = no result shown; [ ] = another dose, or the depositor's remark. Sampled rows, rich in hits. Any-hit rate of the full collection: about 2.8%. Unless noted, calls follow the shape of the dose curve; as a rule, active = well fitted curve in the direction sought with a large enough effect; inconclusive = small, poorly fitted or top-dose-only effect, or another doubt; inactive = no such curve, though single readings can be large; an effect the other way counts as inactive or inconclusive.

SMILES	PI5P4Ka inh	Pol kappa inh-1	Pol iota inh	Pol eta inh-1	POLB inh	WRN helicase inh	Pol eta inh-2	others
Cc1ccc2nc3c(cc2c1)CN(Cc1ccco1)C(=NCC1CCCO1)S3 (stereo unspecified)	-19	1%	8%	-6%	-3%	-1%	x
Cc1ccc(OCC(=O)Nc2nnc(S(=O)(=O)N3CCC(C)CC3)s2)cc1	u	u	u	u	u	-19%	85*
CSc1ccccc1NC(=O)COC(=O)/C=C/c1ccco1	-24	0%	u	u	x	u	x
CC(=O)Oc1ccc(C(=O)Nc2cccc(C(=O)c3cccc(NC(=O)c4ccc(OC(C)=O)cc4)c3)c2)cc1	6	u	7.9µM*	3.2µM*	13µM*	u	54*
Cc1[nH][nH]c(=O)c1C(c1ccc(N(C)C)c(Br)c1)c1c(C)[nH][nH]c1=O	-1	-5%	36%	-11%	40%	-14%	x
O=C(COC(=O)c1cncc(Br)c1)Nc1nnc(-c2ccccc2)o1	u	u	u	40µM*	x	-11%[11.6 µM]	60*
COc1cc([N+](=O)[O-])ccc1-c1ccc(/C=N/NC(=O)OC(C)(C)C)o1	3	6%	38%	-8%	20%	-4%	x
Cc1c(CCC(=O)NCCCCCC(=O)O)c(=O)oc2cc3occ(-c4ccccc4)c3cc12	-8	u	45µM*	22µM*	u	u	54*	Pol kappa inh-2=u
CC(C(=O)NC1C(=O)N2C(C(=O)O)=C(CSc3nnnn3C)CSC12)n1cc(Br)cn1 (stereo unspecified)	-4	u	u	32µM*	18µM*	-10%	u
Cc1ccc(CNC(=O)Cn2nnc(C(=O)Nc3cccc(C)c3C)c2N)cc1	-2	-5%	13%	-18%	2%	-4%	x
O=C(O)c1cccc(N/N=C/C2=C(Cl)c3cc(Cl)ccc3SC2)c1	8	-19%	u	50µM*	u	-17%	u	Pol kappa inh-2=u
NC(=S)n1[nH]c(-c2ccc([N+](=O)[O-])cc2)c(N=Nc2ccccc2[N+](=O)[O-])c1=O	-21	-3%	u	6.3µM*	16µM*	-21%[11.6 µM]	x	Pol kappa inh-2=8.4*
O=C(O)CCCN1C(=O)/C(=C\C(Cl)=C\c2ccccc2)SC1=S	-19	u	u	10µM*	u	u	24*	Pol kappa inh-2=38*
O=C(O)c1ccc(N/N=C/C2=C(N3CCOCC3)C(=C\c3ccccc3)/CC2)cc1	-3	32µM*	u	50µM*	u	u	u
NS(=O)(=O)c1ccc(NC(=O)Nc2ccc(S(N)(=O)=O)cc2)cc1	0	-6%	-17%	9%	-9%	-5%	x
O=C(O)c1ccc(S(=O)(=O)Nc2ccc(O)c(Sc3nc4ccccc4s3)c2)cc1	u	u	16µM*	35µM*	22µM*	u	u
O=C(O)/C=C/c1ccc(S(=O)(=O)Nc2ccc(C(=O)NCC(=O)O)cc2)cc1	-11	u	u	18µM*	-16%	-2%[11.6 µM]	u
Cc1c(Cl)cnc(NC(=O)COC(=O)[C@@H](NC(=O)c2ccco2)C(C)C)c1Cl	u	-17%	u	50µM*	x	-8%[11.6 µM]	u	Pol kappa inh-2=u
CC(C)(C)n1ncc2c(=O)n(Cc3ccc(F)c(C(F)(F)F)c3)cnc21	x	-7%	7%	x	x	x	x
Cc1ccc(NC(=O)CNC(=O)CC23CC4CC(CC(C4)C2)C3)c(O)c1	-15	-6%	35%	-15%	x	-19%	x
Cc1cc(C)cc(C(=O)Oc2coc(CSc3nnc(NC(=O)C4CC4)s3)cc2=O)c1	-4	-7%	u	u	0%	-11%	x
O=C(CCCN1C(=O)/C(=C/c2ccccc2)SC1=S)Nc1ccc(C(=O)O)c(O)c1	-26	-1%	4%	-5%	-18%	-1%	x
COc1cc(OC)c2ccc(=O)oc2c1C(CC(=O)N1CCCC1)c1ccc2c(c1)OCO2 (stereo unspecified)	u	50µM*	71µM*	u	45µM*	-32%	u
Cc1ccc(/C=N/Nc2cc(C)nc(NCc3ccccc3)n2)cc1	-4	-13%	6%	-11%	-8%	-3%	x
CC1=CC2(O)OCCN(CCO)C2=CC1=O (stereo unspecified)	x	u	u	u	25µM*	-8%[11.6 µM]	u
SMILES	PI5P4Ka inh	Pol kappa inh-1	Pol iota inh	Pol eta inh-1	POLB inh	WRN helicase inh	Pol eta inh-2	others
Cc1nc(SCC(=O)O)c(C#N)c2c1CCCC2	u	u	25µM*	7.9µM*	8.9µM*	45µM*	24*
CC(=O)Nc1ccc(OCc2cccc(-c3nc4ccccc4c(=O)n3Cc3ccco3)c2)cc1	x	x	x	x	x	x	u
Cc1cc(C(=O)O)ccc1-c1ccc(/C=C2\SC(=O)N(CC(=O)Nc3ccc4c(c3)OCO4)C2=O)o1	x	x	x	x	0%	x	x
N=C1/C(=C/c2ccc(OCc3ccccc3F)cc2)C(=O)N=C2SC(CC(=O)N3CCOCC3)=NN12	-25	u	25µM*	-11%	u	-7%	u
COc1ccccc1C(=O)Nc1nc2nc(C)c(Cc3ccccc3)c(=O)n2[nH]1	x	-23%	18%	u	-11%	x	76*
CC[C@H](C)/C=C(C)/C=C/C1=CC2=CC(=O)[C@]3(C)OC(=O)[C@@H](C(C)=O)[C@@H]3C2=CO1	-60*	79µM*	22µM*	25µM*	35µM*	-24%	u
O=C1NC(=O)/C(=C/c2ccc(-c3cc(C(=O)O)ccc3Cl)o2)S1	-82*	56µM*	40µM*	20µM*	32µM*	-10%[11.6 µM]	u
Cc1ccc2c(CN3CCN(S(=O)(=O)c4ccc(Cl)cc4)CC3)cc(=O)oc2c1C	14	0%	22%	-11%	x	6%	x
O=C1/C(=C/c2cccnc2)SC(=S)N1NS(=O)(=O)c1ccccc1	u	-12%	82%	-15%	20%	-25%	x
CCCCn1c(CNC(=O)C23CC4CC(CC(C4)C2)C3)nnc1SCC(=O)Nc1ccccc1	x	-12%	2%	-14%	u	x	x
Cc1ccccc1CNC(=O)c1sc2ncnc(N(C)C3CCCCC3)c2c1C	x	-8%[60.1 µM]	11%	-11%	-8%	x	x
Cc1cnc(C(=O)O)cn1	x	7%[19.4 µM]	x	x	x	x	x
Cc1ccc(CSC2=NC(C)(C)Nc3ccccc32)c(C)c1	x	-18%	12%	-17%	3%	x	x
Cc1ccccc1-c1n[nH]c(=S)n1/N=C/C=C/c1ccco1	-84*	18µM*	7.9µM*	22µM*	-71%	u	76*
